Measurements reported in PubChem BioAssay.
For some assays here: Measured potencies and affinities stand elsewhere. Calls of active or inactive are those of the source. Unless noted, how the calls were made is not given here. Non-standard residues stand in square brackets, D forms with d. Residues, ends and D or L forms follow the SMILES beside them. *: point of attachment. Butanoyl(4-(4-HOPh)) = O=C(CCCc1ccc(O)cc1)*

How the values were obtained:
[1] = antimalarial activity against Dd2 strain (AID 2302;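 active means growth inhibition above 50% at the single 2 µM test dose, taken to imply half-maximal potency below 2 µM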;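 further: 0% = DMSO untreated growth and 100% = chloroquine plus artemisinin killed control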); conditions: P. falciparum Dd2 in RBCs, LDH growth readout, 72 h; at 2 µM; hits give high values
[2] = HepG2 cytotoxicity, primary screen, cytotoxicity control for P. falciparum antimalarial project, cell-based, ATP luminescence (AID 2303;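 active means inhibition above 50%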;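 further: 0% = DMSO wells and 100% = digitonin-killed cells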); conditions: HepG2 viability, 24-48 h, at 10 µM, hits give high values
[3] = target: L-lactate dehydrogenase (Plasmodium falciparum (isolate CDC / Honduras)) (UniProt Q27743); assay: PfLDH activity inhibition – cell lysate, 3D7 strain, counter-screen for P. falciparum growth inhibition project (AID 2304);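 further: 0% = vehicle and 100% = reference inhibitor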; conditions: P. falciparum 3D7 crude extract, LDH APAD/NBT absorbance; at 2 µM; hits give high values
[4] = inhibition of 3D7 malaria parasite growth – strain 3D7 (AID 2306);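 further: 0% = DMSO wells and 100% = chloroquine plus artemisinin control wells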; conditions: P. falciparum 3D7 erythrocytic growth, LDH absorbance, 72 h; at 2 µM; hits give high values
[5] = target: Calcium-dependent protein kinase 1 (Plasmodium falciparum (isolate 3D7)) (UniProt P62344); assay: PfCDPK1 kinase inhibitors, biochemical, TCAMS library (AID 1159585; cut-off not given, nearly all actives have IC50 up to about 0.98 µM;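 further: inhibitors leave more ATP so luminescence rises with inhibition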); conditions: recombinant PfCDPK1, Kinase-Glo ATP depletion luminescence
[6] = target: Plasmodium falciparum protein kinase 6 (PK6, PF3D7_1337100) (UniProt Q8IDW1); assay: PfPK6 kinase inhibitors, biochemical, TCAMS library (AID 1159586); conditions: recombinant PfPK6, Kinase-Glo ATP depletion luminescence
[7] = target: Protein kinase 7 (PK7), Plasmodium falciparum 3D7 (PF3D7_0213400) (UniProt Q7YTF7); assay: inhibition of Plasmodium PK7 catalytic activity – biochemical, TCAMS antimalarial set, Kinase-Glo luminescence (AID 1159587); conditions: recombinant PfPK7, Kinase-Glo ATP depletion luminescence
[8] = target: Calcium-dependent protein kinase 4 (Plasmodium falciparum (isolate 3D7)) (UniProt Q8IBS5); assay: PfCDPK4 kinase inhibitors, biochemical, TCAMS library (AID 1159588; cut-off not given, nearly all actives have IC50 up to about 0.91 µM); conditions: recombinant PfCDPK4, Kinase-Glo ATP depletion luminescence
Sequence of Calcium-dependent protein kinase 4 (Plasmodium falciparum (isolate 3D7)) (Q8IBS5 whole entry, looked up): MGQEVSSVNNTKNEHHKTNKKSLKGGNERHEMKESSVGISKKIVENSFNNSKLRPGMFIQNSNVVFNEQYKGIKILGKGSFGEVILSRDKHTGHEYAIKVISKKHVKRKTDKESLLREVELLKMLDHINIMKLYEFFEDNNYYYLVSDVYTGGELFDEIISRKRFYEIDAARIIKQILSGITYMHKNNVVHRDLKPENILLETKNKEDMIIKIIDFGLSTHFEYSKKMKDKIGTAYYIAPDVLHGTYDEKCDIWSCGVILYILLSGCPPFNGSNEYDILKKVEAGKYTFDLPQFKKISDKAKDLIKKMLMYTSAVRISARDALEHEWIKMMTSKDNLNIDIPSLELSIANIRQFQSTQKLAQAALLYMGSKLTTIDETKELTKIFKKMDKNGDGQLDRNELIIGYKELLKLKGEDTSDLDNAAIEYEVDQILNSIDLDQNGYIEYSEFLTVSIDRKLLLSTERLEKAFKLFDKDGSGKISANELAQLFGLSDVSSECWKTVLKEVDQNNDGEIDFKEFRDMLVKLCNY

Sequence of Protein kinase 7 (PK7), Plasmodium falciparum 3D7 (PF3D7_0213400) (Q7YTF7 1-343): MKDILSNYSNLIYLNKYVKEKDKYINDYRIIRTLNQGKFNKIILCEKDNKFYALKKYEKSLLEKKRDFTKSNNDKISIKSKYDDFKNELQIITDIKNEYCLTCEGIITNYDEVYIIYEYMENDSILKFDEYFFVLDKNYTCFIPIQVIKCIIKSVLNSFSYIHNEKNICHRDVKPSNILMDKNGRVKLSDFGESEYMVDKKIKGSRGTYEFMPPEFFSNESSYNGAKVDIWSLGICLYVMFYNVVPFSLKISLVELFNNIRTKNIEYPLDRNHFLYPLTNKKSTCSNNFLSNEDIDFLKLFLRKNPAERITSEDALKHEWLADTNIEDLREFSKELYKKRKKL
Sequence of Plasmodium falciparum protein kinase 6 (PK6, PF3D7_1337100) (Q8IDW1 1-305): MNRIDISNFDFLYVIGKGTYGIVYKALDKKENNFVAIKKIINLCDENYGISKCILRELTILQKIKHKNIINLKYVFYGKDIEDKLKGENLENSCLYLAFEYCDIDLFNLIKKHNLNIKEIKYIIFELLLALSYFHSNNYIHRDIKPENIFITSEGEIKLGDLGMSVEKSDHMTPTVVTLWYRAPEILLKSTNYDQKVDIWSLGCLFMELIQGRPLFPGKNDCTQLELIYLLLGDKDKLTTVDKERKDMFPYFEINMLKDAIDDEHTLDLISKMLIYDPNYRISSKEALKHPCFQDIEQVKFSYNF
Sequence of L-lactate dehydrogenase (Plasmodium falciparum (isolate CDC / Honduras)) (Q27743 whole entry, looked up): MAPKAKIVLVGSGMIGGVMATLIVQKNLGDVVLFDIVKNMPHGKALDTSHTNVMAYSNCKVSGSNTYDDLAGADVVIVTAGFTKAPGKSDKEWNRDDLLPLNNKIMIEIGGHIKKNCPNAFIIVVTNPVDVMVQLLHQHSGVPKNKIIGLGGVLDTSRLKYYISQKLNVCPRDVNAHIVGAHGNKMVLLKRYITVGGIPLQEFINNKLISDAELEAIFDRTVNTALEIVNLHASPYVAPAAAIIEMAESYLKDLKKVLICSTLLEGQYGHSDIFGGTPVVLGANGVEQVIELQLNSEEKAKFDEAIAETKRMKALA
Sequence of Calcium-dependent protein kinase 1 (Plasmodium falciparum (isolate 3D7)) (P62344 whole entry, looked up): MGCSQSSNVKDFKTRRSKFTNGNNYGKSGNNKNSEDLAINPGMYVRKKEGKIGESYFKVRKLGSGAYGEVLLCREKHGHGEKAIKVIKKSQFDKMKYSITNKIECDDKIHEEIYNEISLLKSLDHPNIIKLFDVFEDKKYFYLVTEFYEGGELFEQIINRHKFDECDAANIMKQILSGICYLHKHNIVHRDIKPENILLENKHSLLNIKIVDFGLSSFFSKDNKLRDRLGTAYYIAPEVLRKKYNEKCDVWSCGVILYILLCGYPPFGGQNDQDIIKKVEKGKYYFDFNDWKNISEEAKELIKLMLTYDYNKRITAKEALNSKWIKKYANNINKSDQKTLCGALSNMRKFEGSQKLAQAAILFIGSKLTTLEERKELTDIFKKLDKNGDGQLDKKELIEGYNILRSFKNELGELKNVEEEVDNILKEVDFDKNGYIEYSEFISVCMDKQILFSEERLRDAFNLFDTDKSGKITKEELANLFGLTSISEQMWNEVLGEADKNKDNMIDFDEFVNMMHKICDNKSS

COc1ccc2nccc([C@@H](O)CN3CCC(NCc4cc5ccccc5cn4)CC3)c2n1
inactive: growth inhibition [1] 14% | inhibition [2] 3% | inhibition [3] -2% | outcome [5] | outcome [6] | outcome [7] | outcome [8]
active: growth inhibition [4] 93%

Cc1ccc(Nc2nc3cc(N(C)c4ccnc(Nc5cccc(CS(C)(=O)=O)c5)n4)ccc3o2)cc1
inactive: growth inhibition [1] 16% | inhibition [2] -19% | inhibition [3] 3% | outcome [5] | outcome [6] | outcome [7] | outcome [8]
active: growth inhibition [4] 90%

CCCCCN1CCCN(Cc2cccc(NC(=O)c3cc4ccccc4s3)c2)CC1
inactive: growth inhibition [1] 30% | inhibition [2] 29% | inhibition [3] 6% | outcome [5] | outcome [6] | outcome [7] | outcome [8]
active: growth inhibition [4] 99%

O=C1SC(=Cc2ccc(O)c(O)c2)C(=O)N1c1ccccc1
active: growth inhibition [4] 91%
inactive: growth inhibition [1] 17% | inhibition [2] 12% | inhibition [3] -5% | outcome [5] | outcome [6] | outcome [7] | outcome [8]

O=C(Nc1ccc(C(=O)OCC(c2ccccc2)c2ccccc2)cc1)N[C@@H](Cc1ccc(O)cc1)C(=O)NC1CCN(Cc2ccc(O)cc2)C1 (stereo not given in full)
inactive: growth inhibition [1] -4% | inhibition [2] -9% | inhibition [3] 1% | outcome [5] | outcome [6] | outcome [7] | outcome [8]
active: growth inhibition [4] 96%

CCOc1cc(-c2nnc3[nH]c(=O)n(C)c(=O)c3n2)ccc1OC(C)C
active: growth inhibition [1] 86% | growth inhibition [4] 97%
inactive: inhibition [2] 15% | inhibition [3] 1% | outcome [5] | outcome [6] | outcome [7] | outcome [8]

CCN(CC)CCCSc1ccc(-c2ccc(SCCCN(CC)CC)cc2)cc1
inactive: growth inhibition [1] 30% | inhibition [2] 38% | inhibition [3] -8% | outcome [5] | outcome [6] | outcome [7] | outcome [8]
active: growth inhibition [4] 87%

ON=C(c1nc2ccccc2[nH]1)c1nc2ccccc2[nH]1
inactive: inhibition [2] 36% | inhibition [3] 6% | outcome [5] | outcome [6] | outcome [7] | outcome [8]
active: growth inhibition [1] 68% | growth inhibition [4] 93%

COc1cc(NC(=O)N2CCc3ccc(OCCC4CCCN4C)cc32)cc(C(F)(F)F)c1 (stereo not given)
active: growth inhibition [4] 101%
inactive: growth inhibition [1] 42% | inhibition [2] 5% | inhibition [3] 3% | outcome [5] | outcome [6] | outcome [7] | outcome [8]

O=C(Cn1c2ccccc2c(=O)c2ccc(Cl)cc21)Nc1ccc(C(F)(F)F)cc1
active: growth inhibition [1] 100% | growth inhibition [4] 99%
inactive: inhibition [2] 30% | inhibition [3] -3% | outcome [5] | outcome [6] | outcome [7] | outcome [8]

CCC[C@@H]([C@@H](CC1CCCCC1)C(=O)N[C@H](C(=O)Nc1nccs1)C(C)(C)SCCNC(=O)OCC)N(O)C=O
inactive: inhibition [2] 45% | inhibition [3] 0% | outcome [5] | outcome [6] | outcome [7] | outcome [8]
active: growth inhibition [1] 98% | growth inhibition [4] 99%

COc1ccc2c(=O)c(-c3ccc(OC(F)(F)F)cc3)c(C)[nH]c2c1
active: growth inhibition [1] 96% | growth inhibition [4] 97%
inactive: inhibition [2] 0% | inhibition [3] -3% | outcome [5] | outcome [6] | outcome [7] | outcome [8]

CCn1ncc(Cl)c1CN(C)S(=O)(=O)c1ccc2ccccc2c1
inactive: inhibition [2] 16% | inhibition [3] -2% | outcome [5] | outcome [6] | outcome [7] | outcome [8]
active: growth inhibition [1] 91% | growth inhibition [4] 101%

COc1ccc(-c2ccc(CNCc3ccsc3)cc2)cc1S(=O)(=O)NCCN1CCCC1
active: growth inhibition [4] 94%
inactive: growth inhibition [1] 30% | inhibition [2] 22% | inhibition [3] 3% | outcome [5] | outcome [6] | outcome [7] | outcome [8]

O=C(NCC(=O)N1CCC[C@H]1C(=O)O)[C@@H](Cc1ccccc1)NC(=O)[C@@H]1CCCN1C(=O)CCCc1ccc(O)cc1 ({Butanoyl(4-(4-HOPh))}-P[dF]GP-OH)
inactive: growth inhibition [1] 1% | inhibition [2] 1% | inhibition [3] 3% | outcome [5] | outcome [6] | outcome [7] | outcome [8]
active: growth inhibition [4] 81%

COc1c(Br)cc(Br)cc1-c1ccc(CN2C3CCCC2CCC3)[nH]1
active: growth inhibition [1] 83% | growth inhibition [4] 88%
inactive: inhibition [2] 42% | inhibition [3] 3% | outcome [5] | outcome [6] | outcome [7] | outcome [8]

O=C(/C=C/c1ccc(Cl)c(Cl)c1)NCCCCCCN1CCCN(C(=O)Nc2cccc(Cl)c2)CC1
active: growth inhibition [4] 94%
inactive: growth inhibition [1] 2% | inhibition [2] 26% | inhibition [3] 0% | outcome [5] | outcome [6] | outcome [7] | outcome [8]

CC1(C)N=C(N)N=C(N)N1OCc1nc(N)nc(Nc2ccccc2)n1
active: growth inhibition [4] 98%
inactive: growth inhibition [1] -4% | inhibition [2] 3% | inhibition [3] -2% | outcome [5] | outcome [6] | outcome [7] | outcome [8]

CCOCCCn1c(=N)c(C(=O)NCc2ccc(F)cc2)cc2c(=O)n3cccc(C)c3nc21
active: growth inhibition [4] 101%
inactive: growth inhibition [1] 40% | inhibition [2] 21% | inhibition [3] 5% | outcome [5] | outcome [6] | outcome [7] | outcome [8]

O=C(Nc1cccc(-c2ccc(-c3nc4ccc(C(F)(F)F)cc4[nH]3)cc2)c1)c1cccnc1
active: growth inhibition [1] 97% | inhibition [2] 73% | growth inhibition [4] 101%
inactive: inhibition [3] -9% | outcome [5] | outcome [6] | outcome [7] | outcome [8]

O=C(Cc1cccs1)NCC(c1ccccc1Cl)c1c[nH]c2ccccc12 (stereo not given)
active: growth inhibition [1] 56% | growth inhibition [4] 91%
inactive: inhibition [2] 12% | inhibition [3] 1% | outcome [5] | outcome [6] | outcome [7] | outcome [8]

COc1cc(Cc2cnc(N)nc2N)cc(OCc2cccc(C(=O)O)c2)c1OC
inactive: growth inhibition [1] -3% | inhibition [2] 8% | inhibition [3] 4% | outcome [5] | outcome [6] | outcome [7] | outcome [8]
active: growth inhibition [4] 92%

O=C(NCCCCCN1CCC(c2c[nH]c3ccccc23)CC1)c1ccc(-c2cccnc2)cc1
inactive: growth inhibition [1] 10% | inhibition [2] 29% | inhibition [3] 1% | outcome [5] | outcome [6] | outcome [7] | outcome [8]
active: growth inhibition [4] 89%

Cc1ccc(CON2C(N)=NC(N)=NC2(C)C)c(Cl)c1 (tested in a mixture with another compound)
active: growth inhibition [1] 96% | inhibition [2] 67% | growth inhibition [4] 91%
inactive: inhibition [3] 0% | outcome [5] | outcome [6] | outcome [7] | outcome [8]

COc1ccc(Nc2cc(C)nc(NCc3ccc4c(c3)OCO4)n2)cc1
inactive: inhibition [2] 26% | inhibition [3] -2% | outcome [5] | outcome [6] | outcome [7] | outcome [8]
active: growth inhibition [1] 78% | growth inhibition [4] 99%

COc1c(C2CCN(CCCCNC(=O)c3ccc(-c4ccc(C#N)cc4)cc3)CC2)ccc2c1C(C)(C)CCC2(C)C
inactive: inhibition [3] -1% | outcome [5] | outcome [6] | outcome [7] | outcome [8]
active: growth inhibition [1] 86% | inhibition [2] 98% | growth inhibition [4] 102%

CCCCN(Cc1cc(Cl)c(OCC)c(OC)c1)c1ccc(C(O)(C(F)(F)F)C(F)(F)F)cc1
active: growth inhibition [1] 97% | growth inhibition [4] 92%
inactive: inhibition [2] 5% | inhibition [3] -6% | outcome [5] | outcome [6] | outcome [7] | outcome [8]

Oc1ccc2[nH]c(-c3cccc(F)c3)nc2c1CNCc1ccccc1
inactive: inhibition [2] 29% | inhibition [3] -2% | outcome [5] | outcome [6] | outcome [7] | outcome [8]
active: growth inhibition [1] 55% | growth inhibition [4] 92%

Cc1cc(O)c(CN(C)Cc2ccc3c(c2)OCO3)cc1C(C)C
inactive: inhibition [2] 9% | inhibition [3] 0% | outcome [5] | outcome [6] | outcome [7] | outcome [8]
active: growth inhibition [1] 74% | growth inhibition [4] 98%

CCNc1cc(C(=O)N[C@@H](Cc2ccco2)[C@H](O)CNC2CCCCC2)cc(N2CCCCS2(=O)=O)c1
inactive: inhibition [2] 14% | inhibition [3] 3% | outcome [5] | outcome [6] | outcome [7] | outcome [8]
active: growth inhibition [1] 57% | growth inhibition [4] 91%

COc1ccc2ncc(Cl)c(N3CCC(CCNCc4ccc5c(n4)NC(=O)CS5)CC3)c2c1
inactive: inhibition [2] 33% | inhibition [3] 0% | outcome [5] | outcome [6] | outcome [7] | outcome [8]
active: growth inhibition [1] 82% | growth inhibition [4] 89%

Cc1ccc(S(=O)(=O)N(C)c2ccccc2C(=O)Nc2ccccc2Oc2ccccc2)cc1
active: growth inhibition [1] 90% | growth inhibition [4] 98%
inactive: inhibition [2] 5% | inhibition [3] 3% | outcome [5] | outcome [6] | outcome [7] | outcome [8]

O=C(Nc1cccc2ccccc12)N1CCc2cc3nccc(N4CCN5CCC[C@H]5C4)c3cc21
active: growth inhibition [1] 86% | growth inhibition [4] 99%
inactive: inhibition [2] 11% | inhibition [3] 0% | outcome [5] | outcome [6] | outcome [7] | outcome [8]

CC1(C)N=C(N)N=C(N)N1c1ccc([N+](=O)[O-])cc1
active: growth inhibition [4] 93%
inactive: growth inhibition [1] 1% | inhibition [2] 3% | inhibition [3] -3% | outcome [5] | outcome [6] | outcome [7] | outcome [8]

COc1ccc(NS(=O)(=O)c2cccc(C(=O)Nc3ccc(C(F)(F)F)cc3)c2)cc1N1CCN(CC(C)C)CC1
inactive: growth inhibition [1] 4% | inhibition [2] 5% | inhibition [3] 2% | outcome [5] | outcome [6] | outcome [7] | outcome [8]
active: growth inhibition [4] 94%

Cc1noc(C)c1-c1ccc2c(Nc3ccc([N+](=O)[O-])cc3)c(C(N)=O)cnc2c1
active: growth inhibition [1] 98% | growth inhibition [4] 100%
inactive: inhibition [2] 4% | inhibition [3] 4% | outcome [5] | outcome [6] | outcome [7] | outcome [8]

Cc1cccc2[nH]c(-c3ccc(-c4cccc(NC(=O)Nc5ccsc5)c4)cc3)nc12
inactive: growth inhibition [1] 24% | inhibition [2] 24% | inhibition [3] 8% | outcome [5] | outcome [6] | outcome [7] | outcome [8]
active: growth inhibition [4] 101%

Cc1noc(C)c1-c1ccc2c(Nc3ccccc3C(C)(C)C)c(C(=O)NCc3ccc(C(F)(F)F)cc3)cnc2c1
active: growth inhibition [1] 50% | growth inhibition [4] 99%
inactive: inhibition [2] 30% | inhibition [3] 0% | outcome [5] | outcome [6] | outcome [7] | outcome [8]

COc1ccc(OCCON)cc1
inactive: growth inhibition [1] -3% | inhibition [2] 0% | inhibition [3] -2% | outcome [5] | outcome [6] | outcome [7] | outcome [8]
active: growth inhibition [4] 98%

NC1=NC(Cc2ccccc2)(c2ccncc2)C(=O)N1CCCc1ccccc1 (stereo not given)
inactive: growth inhibition [1] 1% | inhibition [2] 1% | inhibition [3] 3% | outcome [5] | outcome [6] | outcome [7] | outcome [8]
active: growth inhibition [4] 86%
